PrPC TRFRET – inhibitors of human cell surface prion protein PrPC; TR-FRET read-out; 0.43% of 370,000 active; P04156; inhibition, % at 13.8 µM; in the data active = inhibition above about 24%
GDH-TPI counter – GDH-TPI coupled enzyme inhibition counter-screen | GDH-TPI coupled enzyme counterscreen, NADH absorbance | inhibition, % at 4.8 µM | 1.2% of 360,000 active | AID 588335; in the data active = inhibition above about 30%
Vc quorum ag – inducers of Vibrio cholerae quorum light production without autoinducers. V. cholerae BH1578 lux reporter, luminescence, 6 h. activation, % at 18.7 µM. 0.16% of 350,000 active; in the data active = activation mostly above about 9.7%, no sharp cut-off
3CLpro inhibitor – SARS-CoV 3CLpro protease inhibition | P0C6X7 | recombinant SARS-CoV 3CLpro, quenched FRET peptide cleavage | inhibition, % at 6 µM | 0.14% of 290,000 active | AID 1706; in the data active = inhibition above about 12%
Mtb FBA inh – inhibitors of M. tuberculosis fructose-bisphosphate aldolase; inhibition, % at 1 µM; P9WQA3; purified M. tuberculosis FBA, fluorescence read-out; 2.3% of 360,000 active; in the data active = inhibition above about 27%
Target sequence (P9WQA3 whole entry, looked up): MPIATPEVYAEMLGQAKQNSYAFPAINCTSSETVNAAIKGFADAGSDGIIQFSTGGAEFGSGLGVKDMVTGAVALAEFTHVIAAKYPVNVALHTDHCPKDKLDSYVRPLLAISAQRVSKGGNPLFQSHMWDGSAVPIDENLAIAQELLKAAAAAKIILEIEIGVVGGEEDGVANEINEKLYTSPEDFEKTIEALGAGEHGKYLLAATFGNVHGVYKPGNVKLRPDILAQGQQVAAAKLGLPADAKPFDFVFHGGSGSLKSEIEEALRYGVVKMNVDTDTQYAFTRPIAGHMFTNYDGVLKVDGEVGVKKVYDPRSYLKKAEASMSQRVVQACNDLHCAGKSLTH
Each line names hits and unclear results; the compound was inactive in the other large screens. Rows were chosen to be rich in hits. Some 3.9% of all compounds tested hit in one or more screens of this group.

CCCn1c(C)nc2c(c1=O)c1nc3ccccc3nc1n2CCc1ccccc1	none (no result: PrPC TRFRET, GDH-TPI counter, Vc quorum ag, Mtb FBA inh)
COC(=O)c1cc(Br)ccc1-c1ccc(/C=N/n2nnnc2N)o1	GDH-TPI counter 44
O=C(O)c1ccc(-n2cccc2/C=N\NC(=O)c2cc3cc(Br)ccc3o2)cc1	GDH-TPI counter 36
O=C(c1ccc(N2CCN(C3CC(=O)N(Cc4cccs4)C3=O)CC2)cc1)c1cccnc1 (stereo not drawn)	GDH-TPI counter 33.3
CCCC(=O)N1CCC1(C)C(=O)Nc1ccc(OC(F)F)cc1 (stereo not drawn)	none (no result: 3CLpro inhibitor)
Cc1cc(O)c(-c2cc(C(=O)Nc3sc4c(c3C(=O)NCc3ccco3)CCC4)[nH]n2)cc1C	GDH-TPI counter 34.2
C/C(=N\NC(=O)Cn1c(-c2ccccn2)nc2ccccc21)c1ccccc1	none
Cc1cccc2c1-c1sc(C(=O)Nc3ccccc3N3CCN(C)CC3)cc1CO2	none
CN(C)c1ccc(C=C(C#N)C(=O)c2ccccc2)cc1Br	none (no result: GDH-TPI counter, Vc quorum ag, 3CLpro inhibitor)
Cc1ccc2c(c1)C(O)(CC(=O)/C=C/C=C/c1ccccc1)C(=O)N2 (stereo not drawn)	GDH-TPI counter 38
COc1c(O)ccc(/C=N/NC(=O)c2ccc3c(c2)OCCO3)c1[N+](=O)[O-]	GDH-TPI counter 62
COCCCn1c(C(=O)NC2CCCCC2C)cc2c(=O)n3cccc(C)c3nc21 (stereo not drawn)	none
CN(C)C(CNc1ccc(C(F)(F)F)cc1[N+](=O)[O-])c1ccccc1 (stereo not drawn)	none
COc1ccccc1N=c1oc2cc(O)ccc2cc1C(N)=O	Mtb FBA inh active
S=C1Cc2ccccc2N1	PrPC TRFRET 40.8
CCN(CC)CCCN=Cc1c(O)n(-c2ccccc2C)c(=O)c2ccccc12	none
CCOC(=O)C1CCN(C(=O)c2cc(S(=O)(=O)N3CCc4ccccc43)ccc2OC)CC1	none (no result: 3CLpro inhibitor)
OCCCNc1nc(-c2ccccc2)c2cc(Br)ccc2n1	none
CS(=O)(=O)Nc1nc2n(n1)C(c1ccccc1)C=C(c1ccc(Br)cc1)N2 (stereo not drawn)	Mtb FBA inh 33.8 (no result: PrPC TRFRET)
c1csc(-c2ccnc3ncnn23)c1	Mtb FBA inh 160
Cn1c(=O)c2cc(NC(=O)NCc3ccc(F)cc3)ccc2n1C	Mtb FBA inh 162.5 (no result: 3CLpro inhibitor)
Oc1ccc(N=Cc2ccc(-c3cccs3)s2)cc1	GDH-TPI counter 35, Mtb FBA inh active
CCOCCC(=O)Nc1ccc2c(c1)c(=O)n(C)n2CC=C(C)C	Mtb FBA inh active (no result: 3CLpro inhibitor)
CC1(C)CC(=O)C(C=Nc2ccccc2C(=O)O)=C(O)C1	GDH-TPI counter 42.5
Cc1sc(NC(=O)c2ccco2)c(C(c2cccnc2)N2CCCC2)c1C (stereo not drawn)	GDH-TPI counter 31.1
Cc1ccc(C(=O)N=c2sccn2C)o1	GDH-TPI counter 32.9
O=C(NC1CCCCC1)C(=O)c1c(-c2ccccc2)[nH]c2ccccc12	Vc quorum ag active
O=C1c2nc3cc(-c4ccco4)[nH]n3c(=O)c2CN1C1CCCCC1	Mtb FBA inh 129
CCOC(=O)COc1c(Cl)cc(C2NC(=S)NC(c3ccccc3)=C2C(C)=O)cc1OCC (stereo not drawn)	none
COc1ccc(C(=O)N/C(=C/c2cccs2)C(=O)NC(C)(C)C)cc1OC	none
CCCCC1(C)OC(=O)C(=Cc2ccc(N(C)C)cc2)C(=O)O1 (stereo not drawn)	GDH-TPI counter 39.8
NS(=O)(=O)c1ccc(CCNC(=O)CSc2nc3ccccc3c(=O)n2CC2CCCO2)cc1 (stereo not drawn)	none
O=C(c1ccco1)N1CCN(Cc2nnnn2C2CCCCC2)CC1	none
Cc1ccc(OC2CCN(C(=O)[C@@H](Cc3ccccc3)NC(=O)[C@H]3O[C@@H](n4ccc(=O)[nH]c4=O)[C@H](O)[C@@H]3O)CC2)cc1	none (no result: GDH-TPI counter, Vc quorum ag, 3CLpro inhibitor, Mtb FBA inh)
COCCCn1c(C(=O)Nc2ccc3c(c2)OCO3)cc2c(=O)n3ccccc3nc21	none
CS(=O)(=O)c1ccc(-c2sc3ccccc3c2C(=O)NCCCN2CCOCC2)cc1	none (no result: 3CLpro inhibitor)
CCC1(C)Cc2ccccc2-c2nc(NCCCO)n(-c3ccccc3)c(=O)c21 (stereo not drawn)	Mtb FBA inh active
CCc1ccc(NC(=O)C(=O)NCCOc2ccccc2Cl)cc1	none
O=C(NCc1cccc(Cl)c1)c1ccc(S(=O)(=O)N2CCCCC2)cc1	none (no result: 3CLpro inhibitor)
CCC(C)Oc1nc2c(c(=O)n(C)c(=O)n2C)n1C (stereo not drawn)	none
N#Cc1cnn2ccc(-c3ccc4c(c3)CCC4)nc12	Mtb FBA inh 141.3

Assay outcomes from PubChem BioAssay.
